Bioassay records as filed in PubChem BioAssay.
14-3-3g Raf: modulators of 14-3-3 gamma protein binding, primary screen, biochemical, fluorescence polarization; AID 422, 2006; 160,000 tested, 0.19% active; FP, 14-3-3gamma / TMR-pS259-Raf peptide binding; inhibition, % at 40 µM; 14-3-3 protein gamma (Homo sapiens), P61981; in the data active = inhibition above about 30%
Target sequence (P61981 whole entry, looked up): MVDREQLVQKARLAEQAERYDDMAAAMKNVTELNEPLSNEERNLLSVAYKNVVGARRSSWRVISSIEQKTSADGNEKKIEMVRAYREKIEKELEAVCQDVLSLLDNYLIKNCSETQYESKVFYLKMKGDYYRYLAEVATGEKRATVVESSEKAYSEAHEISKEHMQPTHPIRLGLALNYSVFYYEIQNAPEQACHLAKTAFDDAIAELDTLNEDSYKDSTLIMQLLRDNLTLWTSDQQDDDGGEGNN
Numbers stand for hits. Only a selection was taken, and hits are over-represented in it overall.

For O=C(O)CSc1ccc([N+](=O)[O-])c2nonc12 the results were 14-3-3g Raf inactive.
For O=c1[nH]c(=O)n(CCc2ccccc2)c(O)c1C=NCCN1CCNCC1 the results were 14-3-3g Raf inactive.
For CCC1(C(=O)c2ccc(C)cc2)C2c3cc(Br)ccc3OC(=O)C21C(=O)OC (configuration not stated) the results were 14-3-3g Raf 31.
CN(N=O)c1ccc(O)c(O)c1 was read as 14-3-3g Raf 40.
C#CCN(C)[C@@H](C)Cc1ccccc1 was read as 14-3-3g Raf inactive.
`CCC1(C(=O)c2ccccc2)C2c3cc(Br)ccc3OC(=O)C21C(=O)OC` (configuration not stated) gave 14-3-3g Raf inactive.
Screening Cc1ccc(-n2c(O)c(C=NCCN3CCOCC3)c(=O)[nH]c2=O)cc1 returned 14-3-3g Raf inactive.
Screening C#CCN(C)C(C)Cc1ccccc1 (configuration not stated) returned 14-3-3g Raf 35.
`Cn1c(O)c(C(=NCCN2CCCCC2)c2ccccc2Cl)c(=O)n(C)c1=O` gave 14-3-3g Raf inactive.
Screening O=C(C1CCN(S(=O)(=O)N2CCOCC2)CC1)N1CCC2(CC1)OCCO2 returned 14-3-3g Raf inactive.
CCC(CC)N1CCN(Cc2ccccc2F)CC1 was read as 14-3-3g Raf inactive.
For Cc1ccc2c(c1)Sc1ccc(C)cc1S2 the results were 14-3-3g Raf inactive.
Screening CC(C)N1CCN(C(=O)Cc2ccccc2)CC1 returned 14-3-3g Raf inactive.
Screening CCC1(C)CC2(CCCN(CCO)C2)CCO1 (configuration not stated) returned 14-3-3g Raf inactive.
Screening CC(C)c1ccccc1OCC(=O)Nc1ccc(Cl)cc1C(=O)c1ccccc1 returned 14-3-3g Raf inactive.
For Cc1c(C(=O)N(C)Cc2ccccc2)oc2ccc(S(=O)(=O)N3CC(C)CC(C)C3)cc12 (configuration not stated) the results were 14-3-3g Raf inactive.
`CCOc1ccc(-n2c(O)c(C=NCCN3CCNCC3)c(=O)[nH]c2=O)cc1` gave 14-3-3g Raf 34.
Screening Fc1nc(N2CCNCC2)c(F)c(Sc2ccc(Cl)cc2)c1F returned 14-3-3g Raf inactive.
CCOC(=O)C1C2NC(=S)N(c3ccccc3)C1(C)Oc1ccc(Br)cc12 (configuration not stated) was read as 14-3-3g Raf inactive.
`CCC(COC(=O)c1cc(OC)c(OC)c(OC)c1)(c1ccccc1)N(C)C` (configuration not stated) gave 14-3-3g Raf inactive.
